Consider 90 molecules from PubChem BioAssay AID588852 (The Scripps Research Institute Molecular Screening Center, 2011).

Each structure is given as a SMILES string. The campaign covered roughly 360,000 compounds. About 4,600 (1.3%) were called active. The list comes from a sample in which actives are over-represented; it also holds similar structures and randomly drawn compounds. Unmarked numbers belong to inactive results.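 How the source made its calls: active means percent inhibition above its own plate's cutoff, namely the mean of that plate's compound wells plus 3 SD; inactive means the rest.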

Chain of Muscarinic acetylcholine receptor M1 (Homo sapiens) (P11229 whole entry, looked up): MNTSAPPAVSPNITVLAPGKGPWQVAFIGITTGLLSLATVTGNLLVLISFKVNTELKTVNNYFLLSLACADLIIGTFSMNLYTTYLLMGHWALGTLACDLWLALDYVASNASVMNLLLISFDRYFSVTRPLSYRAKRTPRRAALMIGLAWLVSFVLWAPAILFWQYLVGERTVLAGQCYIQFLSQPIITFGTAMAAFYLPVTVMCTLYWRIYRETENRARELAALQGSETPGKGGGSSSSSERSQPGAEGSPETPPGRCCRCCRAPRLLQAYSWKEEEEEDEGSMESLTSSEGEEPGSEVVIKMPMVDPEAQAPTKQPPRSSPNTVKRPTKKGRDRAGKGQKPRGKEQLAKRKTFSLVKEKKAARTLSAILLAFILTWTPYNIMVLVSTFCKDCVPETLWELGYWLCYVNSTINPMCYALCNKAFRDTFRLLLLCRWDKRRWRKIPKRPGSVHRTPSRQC

This experiment addresses Muscarinic acetylcholine receptor M1 (Homo sapiens) (UniProt P11229). Put plainly: human M1 muscarinic receptor antagonists, primary screen, CHO-K1 cells, Fluo-8 calcium fluorescence, 1536-well (AID 588852).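 Further: peak over basal fluorescence ratio during 140 s after agonist addition; 0% = ACh EC80 plus DMSO and 100% = DMSO alone without agonist.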 The settings on record: CHO-K1 hM1, Fluo-8 calcium fluorescence, ACh EC80 antagonist; at 3 µM; hits give high values.
Turning to `Cc1ccc(N(C(=O)c2sc(C)nc2C)C(C(=O)NC(C)(C)C)c2ccncc2)cc1` (stereo not given), the inhibition was -4.9%.

Turning to `O=C(OCc1nnc(-c2ccccc2)o1)c1cc(=O)[nH]c2ccccc12`, the inhibition is -2.41%.

Take `O=Cc1cn(CCOc2ccc(F)cc2)c2ccccc12`: the inhibition was 7.49%.

Consider `O=C(CN1C(=O)/C(=C\c2ccc(C(F)(F)F)cc2)Sc2ccccc21)NCc1ccco1`, for which the inhibition is 13.9%.

Regarding `Cc1ccccc1NC(=O)Cc1nc(COC(=O)CNC(=O)c2ccc(Cl)cc2Cl)cs1`, the inhibition is -13%.

For `COc1ccccc1CN1CCN(Cc2cc(OC)c(OC)cc2OC)CC1`, the inhibition was -21.9%.

In the case of `CCN1CCN(CCCCOc2ccccc2F)CC1`, the inhibition is -2.84%.

As to `CCCCc1nc(NCc2ccccc2)c(C#N)c2c1CCCC2`, the inhibition is -5.37%.

For the molecule `Cc1cc(=O)oc2cc(OCC3CC(c4ccccc4Cl)=NO3)ccc12` (stereo not given), the inhibition is -6.21%.

As to `COc1cc(/C=N/Nc2ccc(C)cc2)cc(Br)c1O`, the inhibition is 1.92%.

Regarding `CCOc1ccc(CCNC(=O)COC(=O)C2CCN(S(=O)(=O)c3ccccc3)CC2)cc1OCC`, the inhibition was -4.87%.

Take `Cc1ccc(CC(=O)Nc2ccc(S(=O)(=O)N3CCOCC3)cc2)cc1C`: the inhibition is -11.9%.

Turning to `CN(CC#CCC(c1ccccc1)c1ccccc1)C(C)(C)C`, the inhibition was 94.5% (active).

Regarding `Cc1cc(OC(=O)c2ccc(Cl)cc2)cc(=O)n1C`, the inhibition was -25.4%.

Turning to `O=C(/C=C(O)/C=C/c1ccc(O)cc1)/C=C/c1ccc(O)cc1`, the inhibition was 33.7% (active).

On to `COc1ccc(NC(=O)C2(C)Cc3c(-c4cccc(NC(C)=O)c4)ccnc3O2)cc1` (stereo not given), for which the inhibition was -7.09%.

For the molecule `Cc1cc(C)c(C)c(S(=O)(=O)Nc2cccnc2)c1C`, the inhibition was -12.2%.

For `COc1ccc(CCNC2=C(Cl)C(=O)N(Cc3ccccc3)C2=O)cc1OC`, the inhibition is 13.4%.

As for `C#CC(CCN1CCCCC1)(OC)c1ccccc1` (stereo not given), the inhibition is 93.9% (active).

As to `OC[C@@H]1CN(Cc2ccc(-c3ccccc3)cc2)C[C@H](n2cnc3c(NC4CCCC4)ncnc32)O1`, the inhibition is 32% (active).

`FC(F)(F)Oc1ccc(-c2cn3cccnc3n2)cc1`: the inhibition was 12.5%.

As for `OC(C#CCN1CCOCC1)(c1ccccc1)C1CCCCC1` (stereo not given), the inhibition is 50.9% (active).

As for `CCC(C)(C)c1ccc(Oc2ccc(NC(=O)COC(=O)C3=COCCO3)cc2)cc1`, the inhibition is 24.8% (active).

Consider `Cc1cc2cc(CNC(=O)c3ccc(S(=O)(=O)N4CCOCC4)cc3)ccc2[nH]1`, for which the inhibition was 59.4% (active).

For `O=C(CNC(=O)c1ccccc1Br)NCCSc1ccc(Br)cc1`, the inhibition was -10.6%.

Turning to `CN(CC(=O)Nc1ccc(S(=O)(=O)N2CCCC2)cc1)Cc1ccc(Cl)c(Cl)c1`, the inhibition is 34.9% (active).

With `CCC(C)Sc1nc2c(cnn2-c2ccc(F)cc2)c(=O)[nH]1` (stereo not given), the inhibition is -10.5%.

Turning to `Cc1ccc(C(=O)Nc2ncccc2C)cc1S(=O)(=O)N1CCOCC1`, the inhibition is -9.39%.

With `O=C(Nc1cccc2ccccc12)c1[nH]c(-c2ccccc2)c2c1C(=O)N(C1CC1)C2=O`, the inhibition was -24.4%.

With `CCS(=O)(=O)Nc1ccc(C2=NN(S(=O)(=O)c3ccc(F)cc3)C(c3ccco3)C2)cc1` (stereo not given), the inhibition is -7.75%.

Regarding `O=C(CN1CCN(c2ccccc2O)CC1)NC(=O)NCc1ccccc1`, the inhibition is -3.68%.

Take `N#C/C(=C/c1ccc(N2CCCCC2)o1)C(=O)NCCc1c[nH]c2ccccc12`: the inhibition is 44.3% (active).

As for `COc1cccc(NC(=O)CN(C)C(=O)CSCc2nc3scc(-c4cccs4)c3c(=O)[nH]2)c1`, the inhibition was -1.71%.

For the molecule `CCCc1noc2c1/C(=N\O)CCC2`, the inhibition was -7.37%.

Consider `Cc1ccc(C)c(NC(=O)CN(C)C(=O)COc2ccc3ccccc3c2)c1`, for which the inhibition is -15%.

Regarding `CCOc1ccc(CCN2C(=S)N([C@@H](CC(C)C)CN3CCC[C@@H]3CN3C(=S)NC[C@@H]3Cc3ccc(O)cc3)C[C@@H]2Cc2ccc(O)cc2)cc1`, the inhibition is -5.61%.

Regarding `Cc1ccc(NC(=O)[C@H](Cc2ccccc2)NC(=O)CC[C@H]2O[C@@H](n3ccc(=O)[nH]c3=O)[C@H](O)[C@@H]2O)cc1C`, the inhibition is -1.88%.

Take `COc1ccc(CCNC(=O)COC(=O)Cc2cc(OC)c(OC)c(OC)c2)cc1`: the inhibition is -5.89%.

With `COc1ccc(CN2C3CCCC2CC(NC(=O)c2cccc(F)c2)C3)cc1` (stereo not given), the inhibition was 32.6% (active).

In the case of `Cc1onc(-c2ccccc2Cl)c1C(=O)OCc1nnc(-c2ccccc2)o1`, the inhibition is 1.39%.

With `Cc1cc(OCCCN2CCN(Cc3ccccc3)CC2)ccc1[N+](=O)[O-]`, the inhibition is 54.7% (active).

Regarding `O=C(NCC1CCCO1)c1ccccc1-c1nc(-c2ccccc2Cl)no1` (stereo not given), the inhibition was 6.15%.

Regarding `COc1ccccc1-c1cc2nc(NCc3cccc(Cl)c3)ccn2n1`, the inhibition was -15.4%.

For `CN(Cc1ccccc1)C(=O)COc1ccccc1`, the inhibition was 1.72%.

In the case of `O=C(Nc1nnc([C@H]2C[C@H](O)[C@@H](CO)O2)s1)c1cccc(Cl)c1`, the inhibition is -7.54%.

Turning to `Cc1cc2cc3c(cc2nc1SCC(=O)Nc1c(C)cccc1C)CCC3`, the inhibition is -12.5%.

With `Cc1ccc(CN2CCN(Cc3ccc(OCCO)cc3)CC2CCO)o1` (stereo not given), the inhibition was -10.3%.

On to `CC(C)Cc1ccc(-c2cc3nc(NCc4cccc(Cl)c4)ccn3n2)cc1`, for which the inhibition is -8.68%.

As to `O=C(Nc1cc(Br)ccc1F)c1nc[nH]c1C(=O)NCc1ccccc1`, the inhibition is -2.93%.

With `CCNCCC(=O)N1c2ccccc2Sc2ccc(NC(=O)OCC)cc21`, the inhibition is 56% (active).

As to `Cc1ccc(-c2c3c(=O)n(C)c(=O)n(C)c3cn2-c2ccccc2O)cc1`, the inhibition is 7.07%.

As to `O=C(Cc1ccccc1)Nc1c(Cl)ccc2nsnc12`, the inhibition was -7.81%.

As for `CCn1ccnc1CN(C)C(=O)c1ccc2nc(Cc3ccc(OC)cc3)oc2c1`, the inhibition is 56.1% (active).

Take `Cc1ccc2cc(CCNC(=O)c3ccc4c(c3)OCO4)c(=O)[nH]c2c1`: the inhibition was -6.75%.

On to `COc1ccc(C(=O)Oc2ccc(-c3nnco3)cc2)cc1S(=O)(=O)N1CCOCC1`, for which the inhibition is 0.6%.

For the molecule `Cc1ccc(NC(=O)CN(C)C(=O)c2cccc(S(=O)(=O)N3CCCC3)c2)cc1`, the inhibition is -6.53%.

For `CCN(CCCNC(=O)c1ccc2c(c1)NC(=O)CN2C)c1cccc(C)c1`, the inhibition is 8.18%.

Regarding `CC(C)OCC(O)CN1CCN(C(c2ccccc2)c2ccccc2)CC1` (stereo not given), the inhibition is 24.4%.

Take `COc1cc(CN2CCN(Cc3ccc(C)cc3)CC2)c([N+](=O)[O-])cc1OC`: the inhibition was -6.59%.

Consider `O=C(CCN1CCN(c2ccccc2)CC1)NNC(=S)Nc1ccccc1`, for which the inhibition was 17.2%.

Turning to `Fc1ccccc1CCNc1nnnn1-c1ccccc1`, the inhibition was -15.4%.

On to `Cc1ccc(CN2C(=O)N/C(=C/c3cc(C)n(-c4ccccn4)c3C)C2=O)cc1`, for which the inhibition was -1.22%.

For `NC(c1csc(NC(=O)Nc2ccccc2Oc2ccccc2)n1)c1ccccc1Cl` (stereo not given), the inhibition was -3.63%.

As for `CC(C)C(c1nnnn1C(C)(C)C)N1CCN(Cc2cccnc2)CC1` (stereo not given), the inhibition is -13.5%.

Regarding `N#C/C(=C/c1ccc(N2CCOCC2)o1)C(=O)N1CCOCC1`, the inhibition was -3.41%.

`CCNS(=O)(=O)c1ccc(CCC(=O)N2CCN(c3cc(Cl)ccc3C)CC2)cc1`: the inhibition was 13.9%.

On to `O=[N+]([O-])c1ccc(CN2CC(N3CCC(c4ccccc4)CC3)CS2(=O)=O)cc1` (stereo not given), for which the inhibition was 7.07%.

For the molecule `CCOC(=O)C1(CCOC)CCN(Cc2ccc(C(=O)OC)cc2)CC1`, the inhibition is -9.07%.

With `Cc1cccc(C)c1-n1nnnc1C(CCc1ccccc1)N1CCN(C/C=C/c2ccccc2)CC1` (stereo not given), the inhibition was -27.1%.

With `COc1ccc(CNC(=O)C(c2ccc(O)cc2)N(Cc2ccco2)C(=O)c2snc(C(N)=O)c2N)cc1` (stereo not given), the inhibition was 34.8% (active).

Regarding `C=Cn1cc[n+](CC(=O)c2ccc(OC)c(OC)c2)c1`, the inhibition is 8.24%.

Consider `COc1ccc(NC(=O)C2Cc3c(-c4ccc5c(c4)OCO5)ccnc3O2)cn1` (stereo not given), for which the inhibition was -14.1%.

Consider `CC1CCN(CCCn2c(SCC(=O)NC3CCCC3)nc3ccccc3c2=O)CC1`, for which the inhibition is 31.2% (active).

For `CCCN(CCC)S(=O)(=O)c1cc2c(cc1Br)CCN2C(=O)CC`, the inhibition is -3.69%.

As to `CCOC1=C2[C@H]([C@H]3C(=O)N(c4ccccc4)C(=O)[C@H]3C1)[C@@H](c1ccccc1)N(S(=O)(=O)c1ccc(C)cc1)[C@H]2c1ccccc1`, the inhibition is -3.55%.

As for `CC(C)C(=O)Nc1nnc(SCC(=O)N2C(C)CCCC2C)s1` (stereo not given), the inhibition was -9.39%.

Consider `CC#CC[N+](C)(C)CCCCCC`, for which the inhibition is -12.7%.

As for `O=C(/C=C/[C@H]1O[C@@H](n2cnc3c(NC(=O)c4ccccc4)ncnc32)[C@H](O)[C@@H]1O)NCc1ccccc1`, the inhibition is -2.88%.

Turning to `Cc1ccccc1C#CC1=CC(=O)CC(C)(C)C1`, the inhibition is -7.17%.

Regarding `CC(/C=C/c1ccccc1)=N\NC(=O)C1CC1(C)c1ccccc1` (stereo not given), the inhibition was -3.18%.

Turning to `O=C(CN1CCCCCC1)Nc1ccc(S(=O)(=O)N2CCCCC2)cc1`, the inhibition was 33.1% (active).

Consider `COc1ccccc1CC(=O)Nc1ccc(S(=O)(=O)N2CCCC2)cc1`, for which the inhibition is -9.64%.

With `CN(C)C1=NC[C@H](Cc2ccccc2)N1CCc1ccc(F)cc1`, the inhibition is 9.98%.

`Cc1ccc2cc(C)c(N3CCC(C)CC3)nc2c1`: the inhibition is 1.39%.

With `O=C(N/N=C/c1ccc(OCC2COCCO2)cc1)c1ccc(Br)cc1` (stereo not given), the inhibition was -0.51%.

For `COc1cccc(NC(=O)Nc2nnc(N3CCCCC3C)s2)c1` (stereo not given), the inhibition was -9.08%.

As to `Cc1ccc([C@@H]2CC(=O)[C@@H]3CN(S(=O)(=O)c4ccc(C)cc4)[C@H](c4ccccc4F)C[C@@H]3N2S(=O)(=O)c2ccc(Cl)cc2)cc1`, the inhibition is -10%.

Turning to `Clc1ccccc1Nc1nc(NCc2cccs2)nc2ccsc12`, the inhibition was 7.85%.

As for `COC(=O)c1ccccc1Sc1c(/C=N/OCc2ccc(Cl)cc2)c(C(F)(F)F)nn1C`, the inhibition is 6.15%.

For `CC(C)CC(=O)Nc1ccc(Cc2ccncc2)cc1`, the inhibition was -16.9%.
